In the library only some 19% were active in any assay of this set; here they are far more common.
IL1B secr inh: inhibitors of inflammasome signaling (IL-1 beta secretion); AID 743279; THP-1 LPS/ATP IL-1B secretion, AlphaLISA, 16 h; active compounds read low; 4.7% of 360,000 active; activity change, % at 57.5 µM; in the data active means activity change below about -50%; inconclusive means mostly about -30% to -49%
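Secreted IL-1B measured by AlphaLISA bead assay after 16 h compound exposure of THP-1 cells; compounds (final up to 57.5 uM) added 1 h before LPS (250 ng/mL) and ATP (1.25 mM) stimulation; lower signal means less secretion.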
HT1080NT lethal: kills 2HG-producing HT-1080-NT fibrosarcoma cells; HT-1080-NT fibrosarcoma viability, CellTiter-Glo ATP luminescence, 48 h; Potency, µM (top dose mostly 46.1 µM), hits mostly cytotoxic; 1.6% of 360,000 active;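 further: NT is the 2HG producing partner of a matched IDH1 knockdown line; nearly all actives have a fitted effect of over 55% in size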
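Toxicity toward the 2HG-producing NT line was scored as %Activity, normalised to DMSO and no-cell wells, from CellTiter-Glo luminescence after 48 hours' treatment.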
TDP1 cell noCPT: qHTS for Inhibitors of human tyrosyl-DNA phosphodiesterase 1 (TDP1): qHTS in cells in absence of CPT | DT40 Tdp1-/- hTDP1 cells, no CPT, ATP luminescence, 48 h | 15% of 420,000 active | Potency, µM (top dose mostly 46.2 µM), actives largely listed as inhibitors; further: nearly all actives have a fitted effect of over 55% in size
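Cells were dispensed at 400 per well, compounds added by pin tool, plates incubated ≥48 hr at 37 °C, then CellTiter-Glo added for 30 min at room temperature before luminescence reading. Line: DT40 Tdp1-/- complemented with hTDP1; camptothecin omitted.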
DT40 TDP1 CPT: growth inhibition of DT40 Tdp1-/-;hTDP1 cells with camptothecin (screen for TDP1 inhibitors); chicken DT40 Tdp1-/-;hTDP1 cells + 20 nM CPT, ATP luminescence, 48 h; Potency, µM (titrated, usually from 46.2 µM), most hits filed as inhibitors; 12% of 420,000 active; AID 686979; further: nearly all actives have a fitted effect of over 55% in size
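Cell growth measured by CellTiter-Glo luminescence after a minimum 48 h, 37 C compound exposure with 20 nM CPT in Tdp1-knockout DT40 cells stably expressing hTDP1, seeded 400/well; qHTS titration format.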
HT1080 IDH1KD tx: HT-1080 IDH1 knockdown cell toxicity (counter line); HT-1080 IDH1 knockdown viability, ATP luminescence, 48 h; Potency, µM (titrated, usually from 46.1 µM), actives largely listed as cytotoxic; 2% of 360,000 active
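Assay cells: HT-1080 with IDH1 knockdown, 750 per well, RPMI/5% FBS. Exposure: 48 h at 37 °C following 2 h pre-incubation. Read: CellTiter-Glo luminescence; fitted concentration-response, curve class assigned.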
Hits are given with their value; i = inactive; ? = inconclusive; nt = no result given; ! = not active in a repeat; [ ] = another dose, or the depositor's remark. Unless noted, the call rests on the fitted dose curve; in most records, active means well fitted curve in the direction sought with a large enough effect; inconclusive means small, poorly fitted or top-dose-only effect, or another doubt; inactive means no such curve, though single readings can be large; an effect the other way counts as inactive or inconclusive.

SMILES	IL1B secr inh	HT1080NT lethal	TDP1 cell noCPT	DT40 TDP1 CPT	HT1080 IDH1KD tx
COc1ccc(CN2C(=O)C(CC(=O)NCc3cccs3)CC(C(=O)N3CCOCC3)=C2C)cc1 (stereo not given)	i	i	i	i	i
CCN(CC)CCCNC(=O)c1cc(Nc2ccc(OC)cc2OC)nc2ccccc12	i	i	?	?	i
COc1ccccc1NC(=O)c1sc2nc(N3CCOCC3)c3c(c2c1N)CC(C)(C)OC3	nt	nt	i	i	nt
CCC(CO)(CO)N(CC(=O)Nc1ccc(OC)cc1)CC(=O)Nc1ccc(OC)cc1	i	i	i	i	?
O=C(O)CSc1cccc[n+]1[O-]	i	i	?	i	i
CCCC(C)NC(=O)CSc1nc2ccc(C)cc2[nH]1 (stereo not given)	i	i	i	i	i
CCN(CC)C(=S)SSC(=S)N(CC)CC	-110	?	0.15µM	0.021µM	0.0052µM!
COC(=O)c1ccc(CNC(=O)CCNC(=O)c2ccco2)cc1	i	i	i	i	i
Cc1c(-c2nc(N)nc(Nc3ccccc3)n2)oc2ccccc12	?	?	16.4µM	?	?
O=c1cnc2ccccc2n1Cc1ccc(Br)cc1	i	?	?	i	?
O=S(=O)(NCC(Nc1ccccc1)c1ccccc1)c1ccc(Cl)cc1 (stereo not given)	-79	i	29µM	?	i
COc1cc2c(cc1OC)C(C)N(C(=O)[C@@H](NC(=O)c1ccccc1)C(C)C)CC2 (stereo not given in full)	-52	i	29µM	?	i
CC(=O)c1cccc(NC(=O)C(C)OC(=O)CN2C(=O)NC(C)(C)C2=O)c1 (stereo not given)	i	i	i	i	i
COc1ccc(-c2csc(NC(=O)CCS(=O)(=O)c3ccccc3)n2)c(OC)c1	-88	?	8.2µM	?	?
Cc1ccc(-c2ccccc2NC(=O)CCl)o1	-59.1	i	20.6µM	14.6µM	i[9.24 µM]
CCc1ccccc1Nc1nn2c(=O)c3ccc(C(=O)NC(C)C)cc3nc2s1	nt	nt	i	i	nt
Cc1ccc(S(=O)(=O)N(CC(=O)Nc2ccccc2C(=O)O)c2ccccc2C)cc1	i	i	?	i	i
CCCCCCCCCCCCCCCCCCOP(=O)([O-])OC1CC[N+](C)(C)CC1	nt	nt	i	i	nt
Cc1ccc(-c2cnc3c(Cl)c(C)nn3c2)cc1	i	i	10µM	21µM	i
Cc1ccc(C)c(NC(=O)N2CCN(C(=O)c3nsc4ccccc34)CC2)c1	nt	nt	18µM	?	nt
COc1ccccc1NC(=O)CN(c1ccc(C23CC4CC(CC(C4)C2)C3)cc1)S(C)(=O)=O	i	?	15µM	13µM	?
Cc1nn(C)c(C)c1CCC(=O)N1CCCC(C(=O)c2cccc(OC(C)C)c2)C1 (stereo not given)	i	i	?	18.4µM	i
CCC1=Nc2cc(C(=O)NCc3ccc(C)cc3)ccc2Sc2ccc(C)cc21	nt	nt	8.2µM	7.3µM	nt
COc1ccc(NS(=O)(=O)c2ccc(-c3coc(C)n3)cc2)cc1OC	?	i	2.1µM	4.1µM	i
CCCN1CC=C2C(C#N)=C(N)C(C#N)(C#N)C(c3cccc(OC)c3OC)C2C1 (stereo not given)	i	i	?	?	i
SMILES	IL1B secr inh	HT1080NT lethal	TDP1 cell noCPT	DT40 TDP1 CPT	HT1080 IDH1KD tx
COc1cc(C(c2nnnn2C2CCCC2)N2CCc3ccccc3C2)ccc1O (stereo not given)	i	i	12µM	?	i
Cc1ccc(S(=O)(=O)NCc2ccccc2)cc1C(=O)N1CC(C)CC(C)C1 (stereo not given)	i	i	18µM	?	i
CC(=O)Nc1ccc(-c2csc(NC(=O)c3ccc(C)o3)n2)cc1	?	i	9.2µM	13µM	i
CCCOc1ccccc1N/C(=N/c1nc(C)cc(C)n1)NC(=O)COc1ccc(OC)cc1	?	i	16µM	21µM	i
O=Cc1ccc(O)cc1	nt	nt	i	i	nt
COC(=O)Cc1[nH]nc2c1C(c1cc(OC)c(OC)c(OC)c1)C(C#N)=C(N)O2 (stereo not given)	i	i	i	i	i
CCOC(=O)c1nnn(-c2nonc2N)c1CN(C)Cc1ccccc1	i	i	?	i	i
Cc1ccc(OCCn2ccnc2)c([N+](=O)[O-])c1	i	i	i	i	i
